In PubChem BioAssay:
The source made the active and inactive calls.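 The calls were made as follows, unless noted: active = binding below the plate cutoff, the plate median minus 3 SD, with a reading above zero; inconclusive = below the plate cutoff but reading exactly zero; inactive = the rest.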

Key:
[1] = inhibitors of CD8+ T cell-vesicle binding, pilot screen, LFA-1/ICAM-1 modulator project, MLPCN validation set, flow cytometry (AID 2523;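 active = response below a set limit, under 55% cells CD8-positive and vesicle-bound, and CD8 cells' 90th-percentile brightness under 279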;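 as to vesicle binding response: mean PE anti-B7-1 fluorescence of CD8+ cells relative to row control; 100% = QL9-loaded vesicles with DMSO vehicle in the same plate row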); details: 2C mouse CD8+ T cells, at 7 µM, stronger effect = lower value; double positive events: measured here: CD8+/vesicle+ event percentage
[2] = molecular target: Integrin beta-1 (Homo sapiens) + Integrin alpha-4 (Homo sapiens) (UniProt P13612+P05556); assay: inhibition of HUTS-21 binding to VLA-4, pilot screen, VLA-4 allosteric modulator project, U937 cells, HUTS-21 mAb, flow cytometry, validation set (AID 2674;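 active = inhibition above 50%, about 3 SD of the validation set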;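 also: antibody binding induced by the VLA-4 ligand LDV present at three times its Kd; 0% = LDV ligand with antibody and no compound and 100% = antibody without LDV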); details: HUTS-21 LIBS mAb binding, at 6.7 µM, stronger effect = higher value, binding induced by LDV ligand
Sequence of Integrin beta-1 (Homo sapiens) + Integrin alpha-4 (Homo sapiens) (P05556 whole entry, looked up): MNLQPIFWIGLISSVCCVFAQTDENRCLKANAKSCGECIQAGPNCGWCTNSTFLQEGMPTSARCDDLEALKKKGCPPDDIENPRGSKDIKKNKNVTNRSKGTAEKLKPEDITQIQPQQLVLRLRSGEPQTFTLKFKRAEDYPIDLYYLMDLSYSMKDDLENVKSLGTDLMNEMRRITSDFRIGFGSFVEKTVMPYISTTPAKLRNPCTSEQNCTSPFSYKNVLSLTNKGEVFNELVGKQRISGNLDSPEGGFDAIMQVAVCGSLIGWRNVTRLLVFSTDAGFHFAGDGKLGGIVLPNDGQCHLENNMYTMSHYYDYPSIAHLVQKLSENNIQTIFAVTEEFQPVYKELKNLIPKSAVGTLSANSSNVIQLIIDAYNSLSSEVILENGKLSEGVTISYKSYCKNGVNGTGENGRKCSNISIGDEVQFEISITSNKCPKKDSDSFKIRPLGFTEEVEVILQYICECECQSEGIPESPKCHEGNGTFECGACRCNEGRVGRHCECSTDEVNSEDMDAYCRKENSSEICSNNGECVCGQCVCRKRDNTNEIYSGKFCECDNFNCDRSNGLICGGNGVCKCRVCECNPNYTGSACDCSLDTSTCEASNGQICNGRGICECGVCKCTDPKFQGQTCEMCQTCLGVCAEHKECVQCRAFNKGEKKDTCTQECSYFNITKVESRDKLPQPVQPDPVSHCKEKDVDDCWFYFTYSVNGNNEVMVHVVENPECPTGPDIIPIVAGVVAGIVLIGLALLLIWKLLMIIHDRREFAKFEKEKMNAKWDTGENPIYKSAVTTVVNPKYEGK
Sequence of Integrin beta-1 (Homo sapiens) + Integrin alpha-4 (Homo sapiens) (P13612 whole entry, looked up): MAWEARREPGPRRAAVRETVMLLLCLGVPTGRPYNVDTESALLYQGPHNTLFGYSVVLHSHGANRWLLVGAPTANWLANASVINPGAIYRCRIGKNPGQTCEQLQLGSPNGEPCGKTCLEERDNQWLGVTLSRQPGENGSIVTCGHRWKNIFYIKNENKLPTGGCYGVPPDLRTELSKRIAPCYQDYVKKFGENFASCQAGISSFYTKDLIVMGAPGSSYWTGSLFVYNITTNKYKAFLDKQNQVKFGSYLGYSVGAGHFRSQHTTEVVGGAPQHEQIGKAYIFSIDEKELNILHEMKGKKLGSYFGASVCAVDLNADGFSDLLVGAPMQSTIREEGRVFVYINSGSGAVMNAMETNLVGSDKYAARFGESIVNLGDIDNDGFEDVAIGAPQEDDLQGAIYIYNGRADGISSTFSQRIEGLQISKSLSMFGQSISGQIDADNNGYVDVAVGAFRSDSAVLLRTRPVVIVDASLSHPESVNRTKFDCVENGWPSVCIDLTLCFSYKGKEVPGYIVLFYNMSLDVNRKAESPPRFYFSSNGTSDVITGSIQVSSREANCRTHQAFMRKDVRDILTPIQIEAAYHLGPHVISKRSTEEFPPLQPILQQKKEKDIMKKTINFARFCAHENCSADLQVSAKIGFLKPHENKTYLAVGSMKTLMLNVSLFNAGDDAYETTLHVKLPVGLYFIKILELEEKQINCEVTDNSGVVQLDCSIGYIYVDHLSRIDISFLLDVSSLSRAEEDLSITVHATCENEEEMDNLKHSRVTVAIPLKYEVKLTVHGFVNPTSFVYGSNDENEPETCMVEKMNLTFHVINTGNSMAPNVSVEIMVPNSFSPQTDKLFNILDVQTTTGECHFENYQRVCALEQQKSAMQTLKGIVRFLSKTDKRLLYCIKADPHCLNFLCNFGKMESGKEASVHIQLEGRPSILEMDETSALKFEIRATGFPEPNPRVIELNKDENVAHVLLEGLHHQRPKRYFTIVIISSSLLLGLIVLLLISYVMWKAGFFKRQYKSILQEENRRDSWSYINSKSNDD

[3] = superoxide lowering in aged yeast cells, pilot screen, validation compound set (AID 2706;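 active = superoxide response below 65% of plate, a cut near 3 SD across the whole screen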;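 also: yeast exposed to compound for one week at 30 degrees C before staining; 100% = mean of all compound wells on the same plate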); details: S. cerevisiae aging, superoxide DHE fluorescence; at 10 µM, stronger effect = lower value
[4] = molecular target: Beta-adrenergic receptor kinase 1 (Homo sapiens) (UniProt P25098); assay: GRK2 binders displacing RNA aptamer, biochemical, validation, human GRK2, bead flow cytometry (AID 488806;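 active = aptamer binding inhibition above 30%, about 3 SD of noise from non-fluorescent compounds; inactive = inhibition at or below 30%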); details: bead-bound GRK2, FAM-aptamer displacement, at 10 µM, stronger effect = higher value
Sequence of Beta-adrenergic receptor kinase 1 (Homo sapiens) (P25098 whole entry, looked up): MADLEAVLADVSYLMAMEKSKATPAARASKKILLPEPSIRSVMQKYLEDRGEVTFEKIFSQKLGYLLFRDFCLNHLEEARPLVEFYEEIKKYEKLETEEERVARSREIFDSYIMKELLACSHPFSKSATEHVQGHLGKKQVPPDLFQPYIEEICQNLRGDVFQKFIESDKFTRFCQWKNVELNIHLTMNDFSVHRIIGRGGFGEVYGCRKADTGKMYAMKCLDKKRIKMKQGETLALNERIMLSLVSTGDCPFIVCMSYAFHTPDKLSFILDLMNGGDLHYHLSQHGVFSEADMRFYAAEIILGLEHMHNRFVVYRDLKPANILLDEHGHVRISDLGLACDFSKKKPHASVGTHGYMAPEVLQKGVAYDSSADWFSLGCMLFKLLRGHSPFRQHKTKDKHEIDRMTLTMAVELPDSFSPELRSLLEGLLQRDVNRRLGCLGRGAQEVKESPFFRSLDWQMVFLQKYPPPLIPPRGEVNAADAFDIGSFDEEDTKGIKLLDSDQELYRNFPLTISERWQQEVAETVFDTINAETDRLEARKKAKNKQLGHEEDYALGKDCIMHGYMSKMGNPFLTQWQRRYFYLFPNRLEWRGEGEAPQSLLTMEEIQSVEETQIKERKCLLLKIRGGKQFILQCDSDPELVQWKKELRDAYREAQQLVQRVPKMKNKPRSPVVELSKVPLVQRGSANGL

[5] = molecular target: AP-2 complex subunit beta (Homo sapiens) (UniProt P63010); assay: inhibitors of arrestin peptide binding to AP2, pilot screen, biochemical, validation set, GST-AP2 beads, flow cytometry (AID 504541;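 active = inhibition above 54%, about 3 SD of non-fluorescent compounds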;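 also: AP2 carries R879A mutation and is captured from E. coli lysate; bead-bound FITC arrestin peptide fluorescence measuring arrestin peptide binding to AP2; 0% = DMSO wells and 100% = excess unlabeled arrestin peptide control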); details: FITC arrestin peptide, at 10 µM, stronger effect = higher value, AP2 beta2 appendage fragment, R879A mutant
Sequence of AP-2 complex subunit beta (Homo sapiens) (P63010 whole entry, looked up, the tested form may be a part, one chain of several): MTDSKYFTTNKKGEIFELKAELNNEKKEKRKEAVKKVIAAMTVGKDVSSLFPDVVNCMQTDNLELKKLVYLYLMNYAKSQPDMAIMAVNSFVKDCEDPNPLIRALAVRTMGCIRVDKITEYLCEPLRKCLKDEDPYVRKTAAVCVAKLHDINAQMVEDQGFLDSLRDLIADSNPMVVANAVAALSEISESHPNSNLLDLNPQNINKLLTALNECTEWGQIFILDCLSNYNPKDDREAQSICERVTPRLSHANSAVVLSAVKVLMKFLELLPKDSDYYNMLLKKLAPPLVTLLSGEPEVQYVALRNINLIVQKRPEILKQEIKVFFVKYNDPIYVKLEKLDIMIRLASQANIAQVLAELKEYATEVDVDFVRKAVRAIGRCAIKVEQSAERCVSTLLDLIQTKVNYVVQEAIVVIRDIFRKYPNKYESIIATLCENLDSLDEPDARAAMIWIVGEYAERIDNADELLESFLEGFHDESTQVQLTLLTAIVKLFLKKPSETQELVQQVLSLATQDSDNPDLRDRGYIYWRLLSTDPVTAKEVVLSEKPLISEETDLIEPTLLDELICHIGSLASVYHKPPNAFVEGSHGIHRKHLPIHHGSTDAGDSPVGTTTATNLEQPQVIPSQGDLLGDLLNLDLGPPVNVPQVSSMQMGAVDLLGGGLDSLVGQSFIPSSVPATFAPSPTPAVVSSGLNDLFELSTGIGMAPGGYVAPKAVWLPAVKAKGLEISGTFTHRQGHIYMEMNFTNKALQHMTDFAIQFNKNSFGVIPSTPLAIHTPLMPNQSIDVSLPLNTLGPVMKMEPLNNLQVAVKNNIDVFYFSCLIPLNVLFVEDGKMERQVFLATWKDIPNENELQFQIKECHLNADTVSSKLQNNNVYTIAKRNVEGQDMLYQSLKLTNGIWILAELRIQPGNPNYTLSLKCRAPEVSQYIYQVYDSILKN

[6] = yeast V-ATPase proton transport modulators, S. cerevisiae, pHLuorin, HTS validation (AID 504600; in the data active = response above about 15%;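 also: plate controls were DMSO for no effect and reference compound for full effect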); details: S. cerevisiae pHLuorin cytosolic pH, at 10 µM, stronger effect = higher value
[7] = test system: anti-desmoglein-3 scFv antibody binding to human DSG3; assay: inhibitors of anti-DSG3 scFv binding to DSG3, pilot screen, biochemical, validation compound set, bead-based, flow cytometry (AID 588368); details: Protein G beads, DSG3-Fc, scFv-GFP binding, at 10 µM, stronger effect = lower value;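 also: signal is the median channel fluorescence of bead-bound GFP antibody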
[8] = inhibitors of fungal efflux pumps CDR1, CDR2, MDR1, pilot screen, validation compound set, multiplex, phenotypic (AID 588506;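 active = efflux inhibition above 0.42, the validation set average plus 4 SD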;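 also: Nile Red retained in cells so higher fluorescence means more efflux inhibition; 0 = negative control wells and 1 = enniatin B 25 µM full block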); details: S. cerevisiae pump-expressing triplex, Nile Red efflux flow cytometry; at 10 µM; stronger effect = higher value; the pumps come from Candida albicans
[9] = molecular target: ATP-binding cassette sub-family B member 6 (Homo sapiens) (UniProt Q9NP58); assay: ABCB6 transporter inhibitors, pilot screen, K562-ABCB6 cells, flow cytometry, validation set (AID 588550;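 active = inhibition above the screen-wide mean plus 3 SD, about 51%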;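 also: 0% = DMSO wells and 100% = benzethonium chloride 70 µM positive control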); details: K562-ABCB6 porphyrin accumulation, 1 h, at 10 µM, stronger effect = higher value
Sequence of ATP-binding cassette sub-family B member 6 (Homo sapiens) (Q9NP58 whole entry, looked up): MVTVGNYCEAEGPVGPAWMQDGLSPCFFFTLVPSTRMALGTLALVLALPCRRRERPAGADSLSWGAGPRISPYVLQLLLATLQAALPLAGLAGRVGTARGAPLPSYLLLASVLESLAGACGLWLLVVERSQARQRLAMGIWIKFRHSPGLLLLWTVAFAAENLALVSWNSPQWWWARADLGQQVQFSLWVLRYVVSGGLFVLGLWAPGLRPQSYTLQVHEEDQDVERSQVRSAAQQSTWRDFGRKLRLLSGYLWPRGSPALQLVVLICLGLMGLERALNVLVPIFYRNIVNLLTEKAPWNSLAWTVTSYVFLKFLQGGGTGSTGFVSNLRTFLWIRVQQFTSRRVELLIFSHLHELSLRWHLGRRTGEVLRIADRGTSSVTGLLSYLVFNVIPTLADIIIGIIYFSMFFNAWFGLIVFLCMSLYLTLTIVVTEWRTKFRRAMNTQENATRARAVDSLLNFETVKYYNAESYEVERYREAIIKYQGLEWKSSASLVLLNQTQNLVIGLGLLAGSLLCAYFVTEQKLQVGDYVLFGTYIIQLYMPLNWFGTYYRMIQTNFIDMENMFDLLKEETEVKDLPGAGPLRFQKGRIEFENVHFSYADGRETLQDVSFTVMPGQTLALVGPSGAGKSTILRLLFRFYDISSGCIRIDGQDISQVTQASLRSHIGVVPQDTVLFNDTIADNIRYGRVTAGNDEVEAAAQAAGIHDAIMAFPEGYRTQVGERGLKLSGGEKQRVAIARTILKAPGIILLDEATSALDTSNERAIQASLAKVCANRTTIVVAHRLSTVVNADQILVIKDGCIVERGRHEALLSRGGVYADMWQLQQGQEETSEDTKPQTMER

[10] = promoters of myeloid differentiation in arrested cells, primary screen, cell-based, GFP/MAC1 double positive, flow cytometry, validation set (AID 588685;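 active = differentiation response of at least 50%, scaled between solvent and reference control, from cells with both markers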;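 also: compound exposure lasts four days before antibody staining and flow analysis; 0% = DMSO wells and 100% = 5 µM fulvestrant positive control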); details: ER-HoxA9 marrow cells, stronger effect = higher value, normalized: vehicle 0, fulvestrant 100

C(=C/c1nccc2c1[nH]c1ccccc12)/c1ccc2c(c1)OCO2
double positive events [1]: 58.5% | vesicle binding response [1]: 170% (inactive) | inhibition [2]: -239% (inactive) | superoxide response (% of plate) [3]: 93.4% (inactive) | aptamer binding inhibition [4]: -1% (inactive) | inhibition [5]: 23.3% (inactive) | response [6]: 1.54% (inactive) | binding (% of control) [7]: 144% (inactive) | efflux inhibition (fraction of control) [8]: -0.35 (inactive) | inhibition [9]: 8% (inactive) | differentiation response [10]: -18% (inactive)

O=C(O)CCn1c(=S)n(CCC(=O)O)c2ccccc21
double positive events [1]: 53.4% | vesicle binding response [1]: 162% (inactive) | inhibition [2]: 8.15% (inactive) | superoxide response (% of plate) [3]: 112% (inactive) | aptamer binding inhibition [4]: 4% (inactive) | inhibition [5]: 4.52% (inactive) | response [6]: -0.83% (inactive) | binding (% of control) [7]: 101% (inactive) | efflux inhibition (fraction of control) [8]: -0.05 (inactive) | inhibition [9]: 5% (inactive) | differentiation response [10]: -6.66% (inactive)

N=c1ccn(CC(=O)NC(N)=O)c2ccccc12
double positive events [1]: 55.8% | vesicle binding response [1]: 241% (inactive) | inhibition [2]: 12.8% (inactive) | superoxide response (% of plate) [3]: 99.5% (inactive) | aptamer binding inhibition [4]: 4% (inactive) | inhibition [5]: 8.55% (inactive) | response [6]: 14.2% (inactive) | binding (% of control) [7]: 95.7% (inactive) | efflux inhibition (fraction of control) [8]: -0.09 (inactive) | inhibition [9]: -15% (inactive) | differentiation response [10]: -3.43% (inactive)

COc1c2occc2c(OC)c2c(=O)cc(C(F)(F)C(F)(F)F)oc12
double positive events [1]: 50% | vesicle binding response [1]: 156% (inactive) | inhibition [2]: 3.49% (inactive) | superoxide response (% of plate) [3]: 123% (inactive) | aptamer binding inhibition [4]: 2% (inactive) | inhibition [5]: -6.1% (inactive) | response [6]: -16% (inactive) | binding (% of control) [7]: 103% (inactive) | efflux inhibition (fraction of control) [8]: 0.03 (inactive) | inhibition [9]: 9% (inactive) | differentiation response [10]: -16.4% (inactive)

COc1c2occc2c(OC)c2c(=O)cc(C)oc12
double positive events [1]: 48.6% | vesicle binding response [1]: 176% (inactive) | inhibition [2]: 8.15% (inactive) | superoxide response (% of plate) [3]: 108% (inactive) | aptamer binding inhibition [4]: 1% (inactive) | inhibition [5]: -4.24% (inactive) | response [6]: 3.33% (inactive) | binding (% of control) [7]: 102% (inactive) | efflux inhibition (fraction of control) [8]: 0.1 (inactive) | inhibition [9]: 5% (inactive) | differentiation response [10]: 33.7% (inactive)

COc1ccc2[nH]c(C)c(CN3CCC(C)CC3)c(=O)c2c1
double positive events [1]: 50.2% | vesicle binding response [1]: 154% (inactive) | inhibition [2]: -14.2% (inactive) | superoxide response (% of plate) [3]: 100% (inactive) | aptamer binding inhibition [4]: 2% (inactive) | inhibition [5]: -1.75% (inactive) | response [6]: 4.29% (inactive) | binding (% of control) [7]: 98.5% (inactive) | efflux inhibition (fraction of control) [8]: 0.1 (inactive) | inhibition [9]: 2% (inactive) | differentiation response [10]: -5.05% (inactive)

CC1(C)Cc2nc3oc4c(NCc5ccccc5)ncnc4c3cc2CO1
double positive events [1]: 49.8% | vesicle binding response [1]: 183% (inactive) | inhibition [2]: 4.42% (inactive) | superoxide response (% of plate) [3]: 95.3% (inactive) | aptamer binding inhibition [4]: -2% (inactive) | inhibition [5]: -8.27% (inactive) | response [6]: -4.11% (inactive) | binding (% of control) [7]: 105% (inactive) | efflux inhibition (fraction of control) [8]: -0.2 (inactive) | inhibition [9]: 5% (inactive) | differentiation response [10]: 0% (inactive)

CCCCC[C@H](O)/C=C/[C@@H]1[C@@H](CCCCCCC(=O)O)[C@@H](O)C[C@H]1O
double positive events [1]: 55.5% | vesicle binding response [1]: 114% (inactive) | inhibition [2]: 5.36% (inactive) | superoxide response (% of plate) [3]: 104% (inactive) | aptamer binding inhibition [4]: 2% (inactive) | inhibition [5]: -0.39% (inactive) | response [6]: 1.43% (inactive) | binding (% of control) [7]: 99.8% (inactive) | efflux inhibition (fraction of control) [8]: 0.29 (inactive) | inhibition [9]: 9% (inactive) | differentiation response [10]: -26% (inactive)

O=C(NC(CO)Cc1ccc([N+](=O)[O-])cc1)C(Cl)Cl (centres undefined)
double positive events [1]: 57.3% | vesicle binding response [1]: 146% (inactive) | inhibition [2]: -11.4% (inactive) | superoxide response (% of plate) [3]: 100% (inactive) | aptamer binding inhibition [4]: 15% (inactive) | inhibition [5]: 0.05% (inactive) | response [6]: 0.32% (inactive) | binding (% of control) [7]: 100% (inactive) | efflux inhibition (fraction of control) [8]: -0.24 (inactive) | inhibition [9]: 14% (inactive) | differentiation response [10]: -24.4% (inactive)

Cc1c(CCOC(=O)CC23CC4CC(CC(C)(C4)C2)C3)sc[n+]1Cc1ccc([N+](=O)[O-])cc1
double positive events [1]: 59% | vesicle binding response [1]: 208% (inactive) | inhibition [2]: 8.15% (inactive) | superoxide response (% of plate) [3]: 98.4% (inactive) | aptamer binding inhibition [4]: -9% (inactive) | inhibition [5]: -6.04% (inactive) | response [6]: 3.23% (inactive) | binding (% of control) [7]: 108% (inactive) | efflux inhibition (fraction of control) [8]: 1.81 (active) | inhibition [9]: 6% (inactive) | differentiation response [10]: 0% (inactive)

C[C@]12CCC(=O)C[C@@H]1CC[C@@H]1[C@@H]2CC[C@]2(C)C=CC[C@@H]12
double positive events [1]: 51.4% | vesicle binding response [1]: 201% (inactive) | inhibition [2]: 5.36% (inactive) | superoxide response (% of plate) [3]: 111% (inactive) | aptamer binding inhibition [4]: 2% (inactive) | inhibition [5]: 2.65% (inactive) | response [6]: 17% (active) | binding (% of control) [7]: 103% (inactive) | efflux inhibition (fraction of control) [8]: 0.1 (inactive) | inhibition [9]: 4% (inactive) | differentiation response [10]: 28.9% (inactive)

O=C1CC(c2ccc(F)cc2)Cc2nc(NCC3CCCO3)ncc21 (centres undefined)
double positive events [1]: 55.2% | vesicle binding response [1]: 192% (inactive) | inhibition [2]: 6.29% (inactive) | superoxide response (% of plate) [3]: 99.1% (inactive) | aptamer binding inhibition [4]: 3% (inactive) | inhibition [5]: -9.45% (inactive) | response [6]: -2.69% (inactive) | binding (% of control) [7]: 99.8% (inactive) | efflux inhibition (fraction of control) [8]: -0.12 (inactive) | inhibition [9]: 7% (inactive) | differentiation response [10]: 38.5% (inactive)

c1ccc2c(CC3=NCCN3)cccc2c1
double positive events [1]: 49.4% | vesicle binding response [1]: 192% (inactive) | inhibition [2]: 11.9% (inactive) | superoxide response (% of plate) [3]: 99% (inactive) | aptamer binding inhibition [4]: 1% (inactive) | inhibition [5]: -1.38% (inactive) | response [6]: 1.28% (inactive) | binding (% of control) [7]: 96.2% (inactive) | efflux inhibition (fraction of control) [8]: -0.16 (inactive) | inhibition [9]: 11% (inactive) | differentiation response [10]: 7.87% (inactive)

CCNCCC(CCC(C)C)c1ccc2c(c1)OCO2 (centres undefined)
double positive events [1]: 54.2% | vesicle binding response [1]: 233% (inactive) | inhibition [2]: 9.09% (inactive) | superoxide response (% of plate) [3]: 103% (inactive) | aptamer binding inhibition [4]: -1% (inactive) | inhibition [5]: -9.39% (inactive) | response [6]: -1.01% (inactive) | binding (% of control) [7]: 96.9% (inactive) | efflux inhibition (fraction of control) [8]: -0.16 (inactive) | inhibition [9]: -3% (inactive) | differentiation response [10]: 9.49% (inactive)
